Compounds with a hit are over-represented: about 12% of the library has one in this group of screens.
PLK1 PBD inh = PLK1 (human) polo-box domain binding inhibition | Plk1 PBD binding of FITC phosphopeptide, fluorescence polarization | actives 2.8% (n = 360,000) | P53350 | Potency, µM, hits mostly inhibitors; note: series mostly up to about 57 µM; nearly all actives have a fitted effect of over 65% in size
HP1b chromo inh = inhibitors of HP1-beta chromodomain binding to methylated histone tails; P83916; AlphaScreen HP1-beta / biotin-H3K9me3 peptide binding; Potency, µM (series often up to 114 µM), most hits filed as inhibitors; actives 0.56% (n = 390,000); AID 540317; note: nearly all actives have a fitted effect of over 70% in size
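AlphaScreen: HP1-beta (50 nM) preformed 30 min with biotin-H3(1-18)K9me3 peptide (50 nM) in PBS pH 7.4, 0.01% Tween-20. Compound added for 30 min at RT, then streptavidin donor/nickel chelate acceptor beads (10 ug/mL) for 30 min.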
JMJD2A Tudor = inhibitors of human JMJD2A Tudor domain; Potency, µM (top dose mostly 114 µM), most hits filed as inhibitors; O75164; AlphaScreen JMJD2A-Tudor / H3K4me3 peptide binding; actives 4.4% (n = 390,000); note: nearly all actives have a fitted effect of over 50% in size
BAZ2B block = BAZ2B (human) inhibition. Q9UIF8. AlphaScreen BAZ2B-H3K14Ac peptide displacement. Potency, µM (top dose mostly 114 µM), hits mostly inhibitors. actives 4.4% (n = 360,000); note: nearly all actives have a fitted effect of over 60% in size
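BAZ2B 50 nM plus b-H3(5-23)K14Ac 50 nM, PBS pH 7.4/0.01% Tween-20, 30 min RT; compound added (max 110 uM), 30 min RT; streptavidin donor/Ni-chelate acceptor beads 10 ug/mL final, 20 min dark; AlphaScreen read.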
G9a block = inhibitors of human histone lysine methyltransferase G9a. G9a H3K9 monomethylation, AlphaScreen, 2 h. Potency, µM (titrated, usually from 102 µM), usual class: inhibitors. actives 8.8% (n = 350,000). AID 504332; note: nearly all actives have a fitted effect of over 75% in size
Target sequence (Q96KQ7 913-1193 limits assumed): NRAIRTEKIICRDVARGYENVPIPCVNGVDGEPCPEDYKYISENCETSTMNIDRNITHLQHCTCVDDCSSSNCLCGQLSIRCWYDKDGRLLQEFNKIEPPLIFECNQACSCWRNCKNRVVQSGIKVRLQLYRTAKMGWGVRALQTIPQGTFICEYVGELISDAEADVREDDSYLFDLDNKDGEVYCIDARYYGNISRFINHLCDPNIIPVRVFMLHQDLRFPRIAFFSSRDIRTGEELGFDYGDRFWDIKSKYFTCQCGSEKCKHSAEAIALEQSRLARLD
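AlphaScreen read-out: biotin-H3K9 peptide (500 nM) methylation by 20 nM enzyme with 20 uM SAM, 2 h at room temperature after 15 min compound preincubation; anti-monomethyl H3K9 antibody plus donor/acceptor beads, 10 min dark.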
PI5P4Ka inh = PI5P4K alpha (human) kinase inhibition; P48426; PI5P4Kalpha enzyme, ADP-Glo luminescence, 60 min; stronger effect = lower value; max response, %; actives 1.2% (n = 330,000); active = max response of -50% or lower; inconclusive = between -30% and -50%; inactive = -30% or higher; note: value at the top dose of about 77 µM
Target sequence (P48426 whole entry, looked up): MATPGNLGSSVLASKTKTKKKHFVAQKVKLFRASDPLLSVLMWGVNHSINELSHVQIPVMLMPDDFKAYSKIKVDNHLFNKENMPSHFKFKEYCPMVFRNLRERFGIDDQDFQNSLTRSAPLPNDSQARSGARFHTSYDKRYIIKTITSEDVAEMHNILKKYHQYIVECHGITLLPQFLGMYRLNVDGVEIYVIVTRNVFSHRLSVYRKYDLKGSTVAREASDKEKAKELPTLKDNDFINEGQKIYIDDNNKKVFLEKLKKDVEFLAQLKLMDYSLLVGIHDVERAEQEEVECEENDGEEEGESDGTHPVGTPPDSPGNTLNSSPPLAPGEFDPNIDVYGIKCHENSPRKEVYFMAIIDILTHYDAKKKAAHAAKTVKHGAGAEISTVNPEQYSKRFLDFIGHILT
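Enzyme plus substrate dispensed, test compounds pinned in, then ATP (5 microM final) added. After 60 min at RT, ADP-Glo reagent 1 for 45 min and reagent 2 for 30 min preceded luminescence imaging.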
Hits are given with their value; i = inactive; ? = inconclusive; nt = no result given; ! = a repeat was not active; [ ] = another dose, or the depositor's remark. Unless noted, calls come from the whole dose curve; as a rule, active = well fitted curve in the direction sought with a large enough effect; inconclusive = small, poorly fitted or top-dose-only effect, or another doubt; inactive = no such curve, though single readings can be large; an effect the other way counts as inactive or inconclusive.

SMILES	PLK1 PBD inh	HP1b chromo inh	JMJD2A Tudor	BAZ2B block	G9a block	PI5P4Ka inh
O=C1C(Cl)=C(N2CCOCC2)C(=O)N1c1cccc(C(F)(F)F)c1	?	i	i	i	79µM	i
O=c1c(Cl)c(O)c2cccc3c4ccccc4n1c23	i	i	i	i	45µM	-57
CSc1ccc(S(=O)(=O)N2c3ccccc3CC2C)cc1 (stereo not drawn)	i	i	i	i	i	i
CCOC(=O)N1CCN(S(=O)(=O)c2ccc(C(=O)Nc3sc4c(c3C(N)=O)CC(C)(C)NC4(C)C)cc2)CC1	i	i	i	i	50.1µM	i
O=C(CSc1cn[nH]n1)Nc1cccc(C(F)(F)F)c1	i	i	i	i	?	i
COc1cc(C(=O)NCC(c2ccc(F)cc2)N2CCOCC2)ccc1OCc1ccccc1Cl (stereo not drawn)	i	i	?	i	i	i
CCCC(=O)NC(=S)Nc1ccc(N2CCN(C(=O)c3cccs3)CC2)cc1	i	i	i	?	39.8µM	i
O=C(C[n+]1ccccc1)N/N=C/c1cc(Br)ccc1O	i	i	22µM	10µM	i	i
Nc1c(C(=O)Nc2ccc(Br)cc2)sc2nc(-c3ccco3)ccc12	i	i	i	?	?	?
CCC1CCCCN1C(=S)NC(=O)c1ccc([N+](=O)[O-])cc1 (stereo not drawn)	i	i	?	70.8µM	?	i
CCCN1C(C(=O)c2ccccc2)=C(OC(=O)c2ccc(F)cc2)c2ccccc2S1(=O)=O	nt	i	i	i	i	nt
CC(=O)c1ccc(S(=O)(=O)N(C)CCCC(=O)N2CCN(c3ncccn3)CC2)cc1	i	i	i	i	i[12.7 µM]	i
CCOC(=O)c1cc2c(=O)c3cc(C)ccc3oc2nc1C	5.3µM	i	?	i	i	?
O=C(CSc1nc2ccccc2[nH]1)Nc1ccccc1F	i	i	i	i	i	nt
CCN(CC)C(=O)C1=C(C)N(CCCOC)C(=O)C(CC(=O)NC(c2ccccc2)c2ccccc2)C1 (stereo not drawn)	i	nt	nt	nt	nt	i
COc1ccc(OC)c(-c2nc3ccccc3nc2-c2ccccc2)c1	i	i	i	i	nt	i
Cc1ccnc(NC(c2ccccn2)c2c(C)[nH]c3ccccc23)c1 (stereo not drawn)	12µM	?	56µM	i	?	i
Cn1nnnc1Sc1ncnc2scc(-c3ccccc3)c12	i	i	i	i	i	-52.3
CCCCS(=O)CC(COc1ccc(Cl)cc1)OC(=O)c1ccccc1 (stereo not drawn)	i	i	i	i	50µM	i
O=c1[nH]c2ccc(S(=O)(=O)N3CCN(S(=O)(=O)c4c(F)cccc4F)CC3)cc2[nH]c1=O	nt	nt	i	nt	nt	nt
Cc1cccc2cc3cccc(C)c3nc12	i	i	i	i	i[0.501 µM]	i
O=S(=O)(Nc1nc2ccc(S(=O)(=O)N3CCCC3)cc2s1)c1ccc(F)cc1	17µM	i	i	?	40µM	nt
CCOc1ccccc1CNC(=O)c1cccn1-c1nnc(N2CCCCC2)s1	nt	i	i	i	i	nt
CC(=O)Nc1sc(N/N=C/c2ccc(O)cc2)nc1-c1ccc(C)cc1	?	40µM	45µM	?	13µM	i
CCOC(=O)c1cc(-c2ccc(F)cc2)n(CCC(=O)NC2CCC(C)CC2)c1C (stereo not drawn)	nt	i	i	i	i	nt
SMILES	PLK1 PBD inh	HP1b chromo inh	JMJD2A Tudor	BAZ2B block	G9a block	PI5P4Ka inh
CC(C)(C)c1nc2ccc(NS(=O)(=O)c3ccc(F)c(F)c3F)cc2[nH]1	i	i	i	i	31.6µM	i
CCOc1ccccc1NC(=O)C(=O)N/N=C/c1cc(Br)ccc1O	i	i	?	8.9µM	i	i
O=C(COC(=O)/C=C/c1cccs1)NC(c1ccccc1)c1ccccc1	i	i	i	i	i	i
COCCNc1nnc(SCC(=O)Nc2cc(-c3ccccc3)nn2-c2ccccc2)s1	i	i	i	i	79µM	i
Cc1ccc(OCC(=O)NC2CCCC(C)C2C)c([N+](=O)[O-])n1 (stereo not drawn)	i	i	i	i	?	i
CN1CCN(c2ccc(Cl)cc2NC(=O)CN2C(=O)NC(C)(c3ccccc3)C2=O)CC1 (stereo not drawn)	i	i	i	i	45µM	i
CC(=O)NC(=S)Nc1sc2c(c1C#N)CCCCC2	11µM	i	i	i	45µM	i
COc1cc(C=NNc2ccccc2[N+](=O)[O-])cc(OC)c1OC	i	nt	nt	nt	nt	i
COc1cc(-c2nc3ccc(N4CCN(C)CC4)cc3[nH]2)cc(OC)c1OC	i	i	i	i	39.8µM	?
O=[N+]([O-])c1c(Nc2ccccc2O)cc(Cl)c2nonc12	3µM	?	?	?	nt	?
CCC(C)CCCCCCCCCCC(=O)O (stereo not drawn)	21.2µM	i	50.1µM	nt	nt	i
CC(=O)Nc1nonc1-c1nnc(SCC(=O)Nc2ccc(C)c(Cl)c2)n1C	nt	i	i	i	i	nt
CCOC(=O)N1CCN(c2nc(-c3ccc(F)cc3)cs2)CC1	i	i	i	i	i[12.7 µM]	i
COc1ccc(-c2nc(CS(=O)CC(=O)NC3CCCC(C)C3C)c(C)o2)cc1OC (stereo not drawn)	i	i	i	i	56µM	i
COC(=O)c1cc2sccc2n1CC(=O)N1CCCc2ccccc21	i	i	i	i	i	nt
Cc1[nH]c(=O)[nH]c(=O)c1/C=N/NC(=O)[C@@H](N)CC(C)C	i	i	?	50µM	?	i
O=C1CN(c2nc(-c3ccccc3)c3cc(Cl)ccc3n2)c2ccccc2N1	i	i	i	i	50.1µM	i
CC(OC(=O)CCN=C1NS(=O)(=O)c2ccccc21)C(=O)Nc1ccc(S(N)(=O)=O)cc1 (stereo not drawn)	i	i	i	i	i[12.7 µM]	i
O=C(c1cnccn1)N1CCC2(CC1)CCN(c1ccccc1)CC2	nt	nt	nt	nt	i[12.7 µM]	nt
CC(Sc1cccc[n+]1[O-])C(=O)Nc1ccc([N+](=O)[O-])cc1Cl (stereo not drawn)	i	i	i	i	50.1µM	i
CCOC(=O)C(C)NC(=O)C1CCN(c2ncnc3c2nc2n3CCCCC2)CC1 (stereo not drawn)	nt	i	i	i	i	nt
Cc1ccsc1CCNC(=O)C1CCC(=O)N(CCc2cccc(F)c2)C1 (stereo not drawn)	i	i	i	i	nt	i
CCN(CC)C(=O)[C@H]1C[C@H](CC(=O)NCCC2=CCCCC2)C(=O)N2CCc3c([nH]c4ccc(Cl)cc34)[C@]12C	i	i	?	nt	nt	i
CC1(C)CC(=O)c2c(O)cc(OCC(=O)Nc3ccc(CCO)cc3)cc2O1	i	i	i	i	nt	i
CCOC(=O)c1cnc2ccc(Cl)cc2c1Nc1ccc(N2CCOCC2)cc1	nt	?	35.5µM	14.1µM	7.08µM	nt
c1coc(CNC2CCCCCCC2)c1	?	i	50.1µM	89.1µM	20µM	i
CCOC(=O)C1=C(C)N(CCCC(=O)O)C(=O)NC1c1ccccc1 (stereo not drawn)	i	i	i	nt	nt	-57
COc1ccccc1/C=C1/C(=O)N(c2ccccc2)N=C1C	2.7µM	i	?	?	?	i
Nc1nc(C23CC4CCC(CC(C4)C2)C3)cs1	i	i	i	i	?	i
